Assay outcomes as filed in PubChem BioAssay.
TLR4 MyD88 comp: inhibitors of TLR4-MyD88 association in cells, primary screen, cell-based, HeLa CL3-4, BLA complementation, FRET ratio; HeLa CL3-4 TLR4/MyD88 BLA complementation; inhibition, % at 8.4 µM; 0.18% of 200,000 active; Toll-like receptor 4 (Homo sapiens) + Myeloid differentiation primary response protein …; in the data active = inhibition above about 25%;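 note: 0% = vehicle and 100% = reference inhibitor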
TLR9-MyD88 inh: inhibitors of TLR9-MyD88 association in cells, primary screen, cell-based, CHO, BLA complementation, fluorescence. Toll-like receptor 9 (Homo sapiens) + Myeloid differentiation primary response protein …. CCF4 FRET ratio. inhibition, % at 4.98 µM. 0.21% of 340,000 active;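 active = inhibition above the mean over all tested compounds plus 3 SD, cut at about 21% in these data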;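 note: 0% = DMSO only wells and 100% = clavulanate BLA inhibitor control wells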
NOD2-RIPK2 inh: NOD2-RIPK2 binding disruptors in cells, primary screen, fluorescence, CHO cells, BLA complementation | Receptor-interacting serine/threonine-protein kinase 2 (Homo sapiens), O43353 | CCF4 ratio | inhibition, % at 4.98 µM | 0.38% of 360,000 active; in the data active = inhibition above about 21%;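 note: 0% = vehicle only and 100% = reference blocker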
Target sequence (O43353 whole entry, looked up): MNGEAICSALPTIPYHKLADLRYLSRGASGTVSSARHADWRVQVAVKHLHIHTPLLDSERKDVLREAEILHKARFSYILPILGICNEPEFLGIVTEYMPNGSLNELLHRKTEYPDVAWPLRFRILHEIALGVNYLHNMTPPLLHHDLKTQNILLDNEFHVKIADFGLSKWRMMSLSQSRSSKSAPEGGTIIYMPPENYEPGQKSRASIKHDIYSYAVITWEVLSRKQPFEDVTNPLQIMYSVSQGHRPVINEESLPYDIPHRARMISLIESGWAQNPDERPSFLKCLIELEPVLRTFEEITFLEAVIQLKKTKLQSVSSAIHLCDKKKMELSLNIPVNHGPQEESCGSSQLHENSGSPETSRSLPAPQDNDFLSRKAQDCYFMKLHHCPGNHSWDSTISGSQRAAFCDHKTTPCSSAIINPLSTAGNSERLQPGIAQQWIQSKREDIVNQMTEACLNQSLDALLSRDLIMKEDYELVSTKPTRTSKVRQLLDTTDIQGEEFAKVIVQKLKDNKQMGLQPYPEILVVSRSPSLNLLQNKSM
HSF1 inh: HSF1 inhibitors in luciferase reporter cells, primary screen, cell-based, NIH3T3, luminescence | NIH3T3-HGL HSE-luciferase, MG132-induced, luminescence 8 h; active compounds read low | activity change, negative = inhibition, % at 7.5 µM (by protocol) | 0.77% of 300,000 active | AID 2098, 2009;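 active = more than half of replicate wells show activity change below -50%, luminescence cut by over half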;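 note: luciferase reports HSF-1 transcriptional activity via heat shock element; 0% = median of DMSO wells and -100% = zero luminescence signal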
HSF-1 act: HSF-1 activators, primary screen, NIH3T3-HGL cells, MG132 stress, luminescence, single point; NIH3T3-HGL HSF-1 luciferase reporter, 8 h; 100% = twice DMSO control signal; activation, % at 9 µM; 1.7% of 300,000 active;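 active = mean replicate activation of at least 50% with a set share of replicates each reaching 50%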;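 note: 0% = median of the neutral control wells and 100% = twice that signal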
* = called active by the depositor; x = no result shown. In the library only some 2.4% were active in any assay of this set; here they are far more common.

SMILES	TLR4 MyD88 comp	TLR9-MyD88 inh	NOD2-RIPK2 inh	HSF1 inh	HSF-1 act
CC(C)COc1ccc(-c2cc(C(=O)NN)[nH]n2)cc1	-6.2	5.5	-4.0	11.7	52.1*
CCOC(=O)C1CCN(c2c(Nc3ccc4c(c3)OCCO4)c(=O)c2=O)CC1	-20.6	3.4	-3.5	-53.6*	-57.6
CCOc1cc(/C=C2/C(=O)ON=C2C)ccc1OCc1ccc(F)cc1	18.1	-3.5	1.1	22.2	62.6*
CC1(C)CC2CC(C)(CN2S(=O)(=O)c2ccc(F)cc2F)C1 (centres undefined)	x	-1.5	-15.4	x	x
CC1=C/C(=N\NC(=O)c2cccs2)CC(C)(C)C1	4.7	6.1	9.6	53.7	62.2*
C/C(=N\O)c1ccc2c3c([nH]c2c1)CCCC3	6.5	1.9	-8.7	60.7	93.0*
Cc1ccc(NC(=O)CN(C)C(=O)COc2ccc(Br)cc2)cc1	x	1.6	-2.3	x	x
Cc1nnc(N/N=C/c2cccc(OCc3ccc(Cl)c(Cl)c3)c2)n1N	1.4	-7.1	-1.2	83.4	128.5*
COc1cc(/C=N/NC(=O)CC2(C)OCCCO2)ccc1OCc1ccccc1	-6.7	-6.2	2.1	11.2	25.7
COc1cccc(CNc2nc3cc(-c4cccc(C(=O)NCCO)c4)sc3c(=O)n2C)c1	x	x	-0.6	x	x
CCOC(=O)C1CCCN(S(=O)(=O)CCNC(=O)c2cccc(OC)c2)C1 (centres undefined)	x	-2.1	-11.1	-11.2	-1.3
OCCCCCN=c1cc(-c2ccccc2)oc2ccc(Cl)cc12	-0.3	0.1	-8.3	69.3	97.7*
CCN(CC)c1ccc(C(=O)NNC(=O)CCNC(=O)c2ccccc2)cc1	x	0.2	-11.7	x	x
O=C(Nc1ccc(Cl)cc1)N1CCc2ccccc2C1	0.0	-1.2	-7.2	42.2	80.0*
O=C(CSc1nnc(COc2ccc(Cl)cc2)o1)Nc1ccc(N2CCOCC2)cc1	x	4.3	4.7	x	x
Cc1ccccc1N1CCN(C(=O)NCc2cccc(Cl)c2)CC1	x	-10.8	-2.6	2.9	-7.7
O=c1c(-c2ccc3c(c2)OCCO3)coc2cc(O)cc(O)c12	-5.2	-8.6	6.6	25.6	71.1*
c1cnc2ccc(-n3ccnc3)cc2c1	x	x	-3.7	x	x
COc1ccc(CNC(=O)CCn2nc(C)c3c(C)n(-c4ccccc4)nc3c2=O)c(OC)c1	x	-2.2	3.4	3.9	-3.7
COc1ccc(-n2ccn3c(CCC(=O)N4CCN(c5cccc(C)c5C)CC4)nnc3c2=O)cc1	x	8.1	-15.5	3.5	4.3
Cc1ccc2c(COC(=O)c3ccccc3Cl)cc(=O)oc2c1	x	-8.1	-16.0	55.0	100.7*
Cc1cc(C)n2nc(C(=O)N/N=C/c3cccc(Cl)c3)nc2n1	x	-4.1	-15.4	20.7	55.7*
COc1ccc(-c2csc(NC3OC(=O)c4c3ccc(OC)c4OC)n2)cc1OC (centres undefined)	x	4.0	12.4	43.2	60.0*
Nc1ccc(S(=O)(=O)N2CCCC2)cc1Cl	x	-0.4	-16.7	-1.4	-13.4
Cc1cccc(NC(=O)c2nc[nH]c2C(=O)Nc2cccc(C)c2)c1	7.3	7.3	-13.9	21.6	53.4*
SMILES	TLR4 MyD88 comp	TLR9-MyD88 inh	NOD2-RIPK2 inh	HSF1 inh	HSF-1 act
COc1ccc(-n2nc3c(N4CCC(C(=O)N5CCC(C)CC5)CC4)nnc(C)c3c2C)cc1	x	2.5	7.7	17.2	54.9*
O=S(=O)(c1c(F)cccc1F)N(CCc1ccc(F)cc1)C[C@@H](O)COCc1ccccc1	x	-1.9	-4.1	x	x
COc1cc(NC(=O)C2=C(N3CCOCC3)/C(=C\c3ccc(Br)cc3)CC2)cc(OC)c1OC	14.5	-0.8	4.5	72.1	96.8*
COc1ccc(CN2CCNC(=O)C2CC(=O)NC2CC(C)(C)CC(C)(C)C2)cc1OC (centres undefined)	x	-11.3	-2.0	-70.4*	-78.5
COc1ccc(C(CNC(=O)c2cccc(S(=O)(=O)Nc3ccc(F)cc3)c2)N2CCOCC2)cc1 (centres undefined)	x	-5.6	-1.5	x	x
NCCCCCc1nnc(SC/C=C/c2ccccc2)o1	7.7	0.2	-0.6	57.2	97.2*
CCOC(=O)c1c(NC(=O)c2cccs2)sc2c1CCN(C(=O)OCC)C2	5.4	2.0	-1.7	35.4	71.3*
CCOC(=O)C1CCc2c(ccc3ccccc23)N1CCC#N (centres undefined)	x	4.2	0.6	x	x
CSc1ccc(C2C(C#N)=C(N)N(c3ccccc3)C3=C2C(=O)CCC3)cc1 (centres undefined)	0.7	-19.5	-6.5	22.2	57.6*
Cc1ccc(C2=NN(C(=O)CCl)C(c3cccs3)C2)o1 (centres undefined)	8.8	-2.9	8.9	31.0	58.4*
O=C(Nc1ccc(Br)cc1Cl)c1ccc2c(=O)n3c(nc2c1)CCC3	x	-4.7	-2.3	31.2	55.2*
COc1ccc(Br)c(C(=O)OCc2cc(=O)oc3cc(C)ccc23)c1	x	6.3	-3.1	12.4	43.8
O=C(COC(=O)CCC(=O)N1CCOCC1)Nc1ccc(Br)cc1Br	x	-0.6	-14.9	x	x
O=C1NC[C@@H](CCCCN2CCN(CC3CCCCC3)C(=O)C2=O)N(CC2CCCCC2)C1=O	x	x	-1.2	x	x
COc1ccc(C(=O)N2CCCC(Nc3ccc(C)c(C)c3)C2)c(OC)n1 (centres undefined)	x	-6.0	-7.1	5.0	12.4
CC(=O)c1ccc(NC(=O)COc2ccc3c(c2)OCO3)cc1	-14.5	-0.7	-1.1	17.2	55.8*
FC(F)(F)c1ccccc1Cc1c(-c2cccc(Br)c2)nc2c3ccccc3ccn12	x	x	4.0	x	x
COc1ccc(F)cc1-c1cc(C(=O)NCc2ccccc2)[nH]n1	x	x	1.4	x	x
Cc1ccc(NC(=O)COC(=O)Cn2cnc3ccccc32)cc1S(=O)(=O)N(C)C	-10.6	-7.4	1.6	-82.6*	-85.4
C[C@H](NC(=O)c1ccccc1Cl)C(=O)NCCc1ccc(S(N)(=O)=O)cc1	x	-5.3	1.9	6.7	55.6*
Cn1c(N/N=C/c2c[nH]c3ccccc23)nc2ccccc21	-6.9	-5.3	-7.8	36.5	61.2*
CC(=O)Nc1cc(-c2ccc(N(C)C)cc2)cn2c(-c3ccc(F)c(Cl)c3)cnc12	x	x	3.5	x	x
C/C(=N\NC(=O)CCc1ccc(S(=O)(=O)N2CCOCC2)cc1)c1ccc(Br)cc1	4.0	2.6	-6.8	22.9	60.8*
c1ccc2c(c1)CC/C2=N/Nc1nc2ccccc2[nH]1	-10.6	4.2	4.1	13.2	51.2*
Cc1ccc(N(CCCCN2C(=O)c3ccccc3C2=O)C(=O)c2cccc([N+](=O)[O-])c2)cc1	-0.9	1.1	-4.9	34.6	69.8*
Cc1ccc2c(c1)sc1nc(=O)n(-c3ccccc3)c(=O)n12	x	2.4	11.7	31.6	58.1*
O=C(Nc1ccc(Cl)cc1Cl)c1ccc2c(=O)n3c(nc2c1)CCC3	x	-3.3	-6.0	26.9	36.9
